Bioassay records as filed in PubChem.
A selection: hits, their analogues and other compounds. The true share with any hit is near 3.9%.
Bead autofluor – compound fluorescence in toxin protease inhibitor counterscreen; fluorescence intensity (no concentration beside the values); 360,000 tested, 3.1% active; compound autofluorescence counterscreen, microsphere flow cytometry; stronger effect = higher value; AID 624483; in the data active = fluorescence intensity above about 16000; inconclusive = no clear call, values can overlap the other calls
BoNT-A LC inh2 – BoNT A light chain protease inhibition | multiplex microsphere protease substrate cleavage, flow cytometry | inhibition, % at 10 µM | 360,000 tested, 0.17% active; also: plate controls were buffer without enzyme for full effect and enzyme alone for no effect
MazEF act – increases E. coli MazEF RNase cleavage of RNA | P0AE70 | FAM/BHQ RNA-DNA oligo cleavage fluorescence, 5 h | activation, % at 20 µM | 350,000 tested, 0.32% active | AID 504720; in the data active = activation above about 50%
BH1578 lux ind – inducers of Vibrio cholerae quorum light production without autoinducers. 350,000 tested, 0.16% active. AID 588436. activation, % at 18.7 µM. V. cholerae BH1578 lux reporter, luminescence, 6 h; in the data active = activation mostly above about 9.7%, no sharp cut-off; inconclusive = no clear call, values can overlap the other calls; inactive = mostly below about 3.7%
Anthrax LF prot – inhibitors of Bacillus anthracis lethal factor protease; P15917; multiplex microsphere protease cleavage assay, LF; inhibition, % at 10 µM; 360,000 tested, 0.12% active; AID 588501; also: plate controls were buffer without enzyme for full effect and enzyme alone for no effect
Target sequence (P15917 whole entry, looked up): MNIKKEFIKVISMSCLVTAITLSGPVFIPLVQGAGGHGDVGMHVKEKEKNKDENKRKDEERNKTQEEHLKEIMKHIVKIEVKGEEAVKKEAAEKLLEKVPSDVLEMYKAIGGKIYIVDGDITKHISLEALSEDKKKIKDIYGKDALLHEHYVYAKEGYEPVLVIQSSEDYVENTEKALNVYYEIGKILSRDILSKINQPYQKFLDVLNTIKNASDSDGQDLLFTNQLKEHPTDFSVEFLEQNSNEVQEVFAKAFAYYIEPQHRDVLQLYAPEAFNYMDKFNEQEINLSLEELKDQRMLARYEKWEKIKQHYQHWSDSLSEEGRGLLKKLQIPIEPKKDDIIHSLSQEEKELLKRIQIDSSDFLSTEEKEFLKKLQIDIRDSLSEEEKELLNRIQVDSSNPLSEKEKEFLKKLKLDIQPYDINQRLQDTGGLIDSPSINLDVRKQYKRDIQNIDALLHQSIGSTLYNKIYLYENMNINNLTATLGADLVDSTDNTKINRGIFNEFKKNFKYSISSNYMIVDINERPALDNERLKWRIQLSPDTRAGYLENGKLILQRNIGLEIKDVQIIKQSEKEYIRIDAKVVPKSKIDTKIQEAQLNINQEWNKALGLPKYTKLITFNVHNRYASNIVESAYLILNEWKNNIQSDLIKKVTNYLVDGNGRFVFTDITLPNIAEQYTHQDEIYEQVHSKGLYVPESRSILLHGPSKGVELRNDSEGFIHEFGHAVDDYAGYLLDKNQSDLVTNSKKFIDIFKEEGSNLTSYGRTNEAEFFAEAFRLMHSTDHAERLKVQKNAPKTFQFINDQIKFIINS
BoNT F protease – inhibitors of Botulinum neurotoxin F light chain protease | Multiplex microsphere protease cleavage assay, flow cytometry | inhibition, % at 10 µM | 360,000 tested, 0.22% active; in the data active = inhibition above about 35%, passing the limit was not always enough; inconclusive = no clear call, values can overlap the other calls; also: plate controls were buffer without enzyme for full effect and enzyme alone for no effect
Numbers without * were called inactive; i = inactive; ? = inconclusive; nt = not tested or not shown; + = active, no number. Rule as the data show it, unless noted: active = inhibition above about 30%; inconclusive = no clear call, values can overlap the other calls; inactive = below that.

SMILES	Bead autofluor	BoNT-A LC inh2	MazEF act	BH1578 lux ind	Anthrax LF prot	BoNT F protease
CCN(CC)CCSc1nnc2c3ccccc3n(Cc3ccccc3)c2n1	4833	0	13	i	-5	-3
CCOC(=O)C1=C(CC)OC(N)=C(C#N)C1c1ccsc1 (centres undefined)	2439	0	4	i	-2	5
CCCOC(=O)NC1CCS(=O)(=O)C1 (centres undefined)	8280	0	-1	17*	0	7
CC1(C)Cc2ccccc2-c2nnc(SCc3ccccc3)n21	8566	1	7	i	7	0
COc1ccccc1OCC(=O)Nc1ccc(Cl)cc1	23170*	?	-3	i	-2	-4
Cc1sc2ncn(CC(=O)NCC(=O)N(C)Cc3ccccc3)c(=O)c2c1C	22315*	1	0	i	-2	2
O=C(NCCCO)C12CC3CC(CC(C3)C1)C2	7533	0	5	-14	-2	-2
Cc1ccc(NC2CCCN(C(=O)c3ccc(F)cc3)C2)cc1C (centres undefined)	4448	0	5	0	-2	-8
CCc1nc2ccc(C(=O)Nc3ccc(Cl)c(Cl)c3)cn2c1N(C)Cc1ccc(OC)cc1	3783	0	nt	0	-8	2
CCOC(=O)NC(Nc1nc2ccccc2s1)(C(=O)OCC)C(F)(F)F (centres undefined)	25071*	-6	1	i	-3	-8
O=C(NCc1ccccc1)c1cccc(OCC(=O)N2CCN(C(=O)c3ccco3)CC2)c1	20088*	?	0	i	3	1
COc1ccc(CNC(=O)Nc2nc(C(N)Cc3ccc(C(F)(F)F)cc3)cs2)cc1 (centres undefined)	3867	-1	nt	1	-8	-15
O=C(CSc1ncn[nH]1)Nc1ccc2c(c1)OCCO2	23582*	-1	-5	i	-4	-2
CCCNC(=O)C1(C)CCN(C(=O)c2sccc2C)C1 (centres undefined)	3493	0	nt	i	5	-2
COc1cccc(-c2nnc3n2N=C(c2cccc(Br)c2)CS3)c1	20881*	?	-12	1	0	-5
CCCC1Oc2ccccc2C(=O)N(CC(=O)c2ccc3c(c2)OCCO3)C1=O (centres undefined)	6254	-2	0	0	3	2
C/C(=N\NC(=O)c1cccc(N/N=C(\C)c2cc(O)ccc2O)c1)c1cc(O)ccc1O	2079	-1	9	i	-3	-8
Cc1ccc(NC(=O)CCc2nnc3ccc(NCc4ccco4)nn23)cc1	5283	3	8	i	-1	4
Cc1ccc(SCC(=O)OCC(=O)N(CC(C)C)c2c(N)n(Cc3ccccc3)c(=O)[nH]c2=O)c(C)c1	5485	0	7	6	2	-1
CC(=O)c1c(C)[nH]c(C(=O)N2CCN(c3ccc(F)cc3)CC2)c1C	23763*	-4	-3	0	-3	-5
O=C(CNS(=O)(=O)/C=C/c1ccccc1)OC1CCOC1=O (centres undefined)	3444	2	-4	-1	-1	0
O=C1COc2ccccc2N1Cc1ccccc1Cl	9192	-1	0	17*	-2	4
O=C(NC1CC1)C1CCN(Cc2cnn(-c3ccccc3)c2-n2cccc2)CC1	23345*	-2	11	5	1	-4
COc1cccc(N/C(SC)=C(/C#N)C(N)=O)c1	23601*	-2	-6	i	-4	-2
CCOC(=O)C1CCN(C(=O)c2ccc3c(c2)OCO3)CC1	22950*	2	2	0	-1	2
SMILES	Bead autofluor	BoNT-A LC inh2	MazEF act	BH1578 lux ind	Anthrax LF prot	BoNT F protease
Cc1c(N=C2N=C(NC(=O)Nc3ccc(Cl)cc3)c3ccccc32)c(=O)n(-c2ccccc2)n1C	4387	0	88*	0	-7	0
Cc1c(C=NNC(=O)c2ccc(Br)cc2)c2ccccn2c1C(=O)c1ccncc1	nt	nt	59*	0	nt	nt
COc1ccc(S(=O)(=O)N2CCCCC2)cc1NC(=O)CCNC(=O)c1ccc(Cl)cc1	2988	0	2	i	8	-6
COc1cccc(C(=O)CN2CCC(NC(=O)NC3CCCCC3)CC2)c1	13711	-5	7	0	-9	-12
CNc1ccc(Br)cc(C(=O)/C=C/c2cccc(OC)c2)c1=O	17911*	16	3	0	19	10
Nc1nncn1C(=O)c1c(Cl)cccc1Cl	17890*	5	-1	i	1	3
COC(=O)CN(n1cnnc1)S(=O)(=O)c1ccccc1	22038*	2	-1	-6	-6	4
CC(=O)Nc1cccc(NC(=O)CSc2nc(=O)n(CCN3CCOCC3)c3c2CCC3)c1	4320	?	-7	-1	?	?
CCOC(=O)c1ccc(NC(=O)c2nc[nH]c2C(=O)N[C@@H](C)CO)cc1	3803	0	4	-1	-3	2
Cc1cc(C)nc(N2CCCC(C(=O)Nc3ccc4nc(C)c(C)nc4c3)C2)n1 (centres undefined)	8398	0	8	0	1	-8
COc1cc2c(cc1OC)C1(NCC2)C(=O)Nc2ccccc21 (centres undefined)	16750*	-2	-13	2	0	-5
CC(=NNC(=S)N1CCCC1)c1ccccn1	3636	5	-1	i	17	25
CC(C)NC(=O)C1CCCN(S(=O)(=O)c2ccc(-n3cnnn3)cc2)C1 (centres undefined)	16890*	-2	-12	i	-3	-5
Cc1nnc(SCC(=O)NCc2ccccc2)[nH]c1=O	17403*	-3	-6	0	-1	-6
NC(=O)C1CCN(c2nc(C3CC3)nc3c2nnn3Cc2ccccc2)CC1	8526	-1	3	0	-8	-11
CC1=Nn2c(nnc2-c2cc(-c3ccccc3)n[nH]2)SC1	4836	-1	1	-1	-2	-24
CCCOc1ccc(C(=O)NC(=S)Nc2nc(C)c(C(=O)N(C)C)s2)cc1	18538*	11	-3	0	-21	15
CCCCCn1c(CN2CCN(c3cccc(Cl)c3)CC2)nc2c1c(=O)[nH]c(=O)n2C	20547*	0	-2	-1	-8	-2
COC(=O)C1[C@H]2C(=O)N(Cc3cccs3)C[C@]23C=C[C@H]1O3 (some centres undefined)	23081*	-1	-2	i	-1	-3
COC(=O)NNC(=O)/C=C/c1ccccc1	2368	0	-1	i	1	-4
CCN(CC)CC(=O)NN=C(c1ccccc1)c1ccccc1	2700	0	-10	0	0	-1
Cc1cccc(C(O)c2ncc(-c3ccccc3)[nH]2)c1C (centres undefined)	2869	0	nt	i	-4	-1
Cc1ccnc(NS(=O)(=O)c2ccc(Cl)nc2)c1	5552	-1	5	0	2	-1
